# Measurements taken from PubChem BioAssay (Tox21).
# A number with no mark means an inactive call. Inconclusive results are not listed. A call without a number means that no potency is given here. The source made the active and inactive calls. Unless noted, calls come from the whole dose curve.
# Tests used:
# [1] = Nuclear factor erythroid 2-related factor 2/antioxidant responsive element (Nrf2/ARE) small molecule agonists: luciferase reporter gene qHTS assay in human keratinocytes (AID 1919969); note: nearly all actives have a fitted effect of over 35% in size; note: potency is the fitted concentration of half-maximal effect
# [2] = target: Gonadotropin-releasing hormone receptor (Homo sapiens) (UniProt P30968); test: Human gonadotropin-releasing hormone receptor (GnRHR) small molecule agonists, calcium flux assay in GnRHR-HEK293 cells (AID 1920063); note: nearly all actives have a fitted effect of over 35% in size
# Chain of Gonadotropin-releasing hormone receptor (Homo sapiens) (P30968 whole entry, looked up): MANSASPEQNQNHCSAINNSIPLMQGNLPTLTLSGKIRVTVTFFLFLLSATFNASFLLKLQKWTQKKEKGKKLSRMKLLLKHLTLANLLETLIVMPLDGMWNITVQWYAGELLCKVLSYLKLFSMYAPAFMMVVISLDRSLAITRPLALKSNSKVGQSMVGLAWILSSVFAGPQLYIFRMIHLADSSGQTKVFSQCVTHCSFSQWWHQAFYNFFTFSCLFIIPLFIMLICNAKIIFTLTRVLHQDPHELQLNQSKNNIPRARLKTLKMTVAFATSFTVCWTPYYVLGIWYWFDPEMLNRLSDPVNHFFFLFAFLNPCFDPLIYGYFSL
# Procedure, shortened: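 We seeded human GnRHR-expressing HEK293 cells for 18 hours, loaded them with calcium dye for an hour at 37 C, added test compounds, and recorded fluorescence intensity kinetically for three minutes.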
# [3] = target: KiSS-1 receptor (Homo sapiens) (UniProt Q969F8); test: Human kisspeptin (KISS1R) small molecule agonists, calcium flux assay in KISS1R-HEK293 cells (AID 1920064; active = well fitted activation curve with a large enough effect in the repeat runs)
# Chain of KiSS-1 receptor (Homo sapiens) (Q969F8 whole entry, looked up): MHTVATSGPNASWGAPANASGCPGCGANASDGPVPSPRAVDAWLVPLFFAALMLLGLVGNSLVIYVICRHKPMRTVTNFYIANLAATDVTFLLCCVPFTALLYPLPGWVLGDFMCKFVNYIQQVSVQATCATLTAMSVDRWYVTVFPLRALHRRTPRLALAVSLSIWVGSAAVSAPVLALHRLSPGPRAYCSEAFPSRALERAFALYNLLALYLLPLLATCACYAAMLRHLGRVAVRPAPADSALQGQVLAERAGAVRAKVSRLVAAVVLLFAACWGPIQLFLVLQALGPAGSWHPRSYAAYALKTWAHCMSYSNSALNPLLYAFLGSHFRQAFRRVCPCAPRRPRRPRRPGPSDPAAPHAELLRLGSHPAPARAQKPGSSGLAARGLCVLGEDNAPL
# Procedure, shortened: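 Kinetic calcium assay, 1 s sampling over 3 min at Ex/Em 480/540, in HEK293 cells engineered with human KISS1R; compounds delivered in DMSO after 1 h dye loading.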
# [4] = G protein-coupled receptor (GPCR) small molecule agonists, calcium flux assay: HEK293 wild type cell line counter screen (AID 1920065)
# Procedure, shortened: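 Calcium-sensitive dye, loaded 1 h at 37 C into cells cultured 18 h, reports compound-evoked calcium release as fluorescence (Ex/Em 480/540), measured over 3 min. Agonist mode; 15-point titrations, triplicate.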
# [5] = p53 small molecule agonists, cell-based qHTS assay with human liver microsomes (AID 1963577);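 note: p53 response element beta-lactamase reporter cells with liver microsomes plus NADPH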
# Procedure, shortened: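 p53RE-bla cells; 5 h settle, 37 C/5% CO2; cpd + HLM 0.5 mg/mL + NADPH 0.5 mg/mL (final); 16 h 37 C; LiveBLAzer 2 h RT dark; fluorescence readout.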
# [6] = p53 small molecule agonists, cell-based qHTS assay with rat liver microsomes (AID 1963578)
# Procedure, shortened: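 Rat liver microsome activation: microsomes 0.5 mg/mL, NADPH 0.5 mg/mL final; p53RE-bla cells, 16 h 37 C; LiveBLAzer readout, 2 h RT dark.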
# [7] = p53 small molecule agonists, cell-based qHTS assay with human liver microsomes: qHTS cell viability counter screen (AID 1963579); note: nearly all actives have a fitted effect of over 45% in size
# Procedure, shortened: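 Luminescent CellTiter-Glo read-out, 30 min at room temperature, gauged cytotoxicity in p53RE-bla cells exposed 16 h at 37 C to DMSO-dissolved compounds with metabolic activation by human liver microsomes and NADPH, each 0.5 mg/mL final.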
# [8] = p53 small molecule agonists, cell-based qHTS assay with rat liver microsomes: qHTS cell viability counter screen (AID 1963580); note: nearly all actives have a fitted effect of over 45% in size
# Procedure, shortened: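 HCT-116 p53RE-bla, 4,000 cells/well, 5 h pre-incubation; cpd + rat liver microsomes 0.5 mg/mL + NADPH 0.5 mg/mL (final); 16 h, 37 C; CellTiter-Glo, 30 min RT; luminescence.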
# [9] = p53 small molecule agonists, cell-based qHTS assay: qHTS cell viability counter screen (AID 1963581); note: nearly all actives have a fitted effect of over 45% in size
# Procedure, shortened: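 Following 5 h attachment, HCT-116 p53RE-bla cells took up compound for 16 h at 37 C; the reporter was read with B/G FRET substrate (2 h RT), and viability then via CellTiter-Glo ATP luminescence.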
# [10] = p53 small molecule agonists, cell-based qHTS assay (AID 1963582; active = well fitted activation curve with a large enough effect in the signal ratio in the repeat runs, not every such curve was filed as active; the % refers to the signal ratio)
# Procedure, shortened: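 In this cell-based concentration-response screen, a p53 response element drives beta-lactamase; cells received DMSO-borne compounds after 5 h culture and were incubated a further 16 h before FRET substrate development.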
# [11] = cAMP Responsive Elements (CRE) small molecule antagonists, cell-based qHTS assay (AID 1963591; active = well fitted inhibition curve with a large enough effect in the signal ratio in the repeat runs, not every such curve was filed as active; the % refers to the signal ratio)
# Procedure, shortened: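 HEK293T cells carrying a CRE-driven beta-lactamase reporter receive compound and NKH477 (0.25 uM final) for 3 h. Fluorescence from LiveBLAzer B/G FRET substrate is read after 2 h at room temperature.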
# [12] = target: Beta-2 adrenergic receptor (Homo sapiens) (UniProt P07550); test: Adrenergic beta2 receptor (ADRB2) small molecule antagonists, cell-based qHTS assay (AID 1963592); note: series mostly up to about 92 µM; nearly all actives have a fitted effect of over 50% in size
# Chain of Beta-2 adrenergic receptor (Homo sapiens) (P07550 whole entry, looked up): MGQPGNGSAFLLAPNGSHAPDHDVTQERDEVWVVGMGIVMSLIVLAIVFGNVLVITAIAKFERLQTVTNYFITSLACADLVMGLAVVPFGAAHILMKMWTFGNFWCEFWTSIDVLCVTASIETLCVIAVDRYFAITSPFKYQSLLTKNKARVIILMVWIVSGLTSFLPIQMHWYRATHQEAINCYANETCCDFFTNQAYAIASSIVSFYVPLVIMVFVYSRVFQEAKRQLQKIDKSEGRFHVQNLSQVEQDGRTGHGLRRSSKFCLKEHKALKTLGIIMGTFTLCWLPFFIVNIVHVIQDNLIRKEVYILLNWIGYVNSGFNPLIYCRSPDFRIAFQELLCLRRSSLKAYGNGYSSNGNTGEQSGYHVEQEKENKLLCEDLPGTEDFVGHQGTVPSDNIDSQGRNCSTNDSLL
# Procedure, shortened: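 Cells (CHO, stable ADRB2 overexpression) incubated 18-20hr at 37C; compounds added from DMSO; agonist mix (1nM isoproterenol, 100uM IBMX, 25uM Ro-20-1724) added; 0.5hr RT; d2-cAMP and anti-cAMP-cryptate added; 1hr RT; 665/615 nm read.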
# [13] = target: Beta-2 adrenergic receptor (Homo sapiens) (UniProt P07550); test: Adrenergic beta2 receptor (ADRB2) small molecule agonists, cell-based qHTS assay (AID 1963593);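 note: CHO cells stably overexpressing human ADRB2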
# Procedure, shortened: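 CHO cells stably over-expressing ADRB2 were plated overnight at 37C, then dosed with compounds plus a stimulation mix containing 100uM IBMX and 25uM Ro-20-1724 for 0.5hr at room temperature. cAMP was measured by HTRF competition, 1hr.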
# [14] = target: D(2) dopamine receptor (Homo sapiens) (UniProt P14416); test: Dopamine D2 receptor (DRD2) small molecule agonists, cell-based qHTS assay (AID 1963594); note: nearly all actives have a fitted effect of over 35% in size
# Chain of D(2) dopamine receptor (Homo sapiens) (P14416 whole entry, looked up): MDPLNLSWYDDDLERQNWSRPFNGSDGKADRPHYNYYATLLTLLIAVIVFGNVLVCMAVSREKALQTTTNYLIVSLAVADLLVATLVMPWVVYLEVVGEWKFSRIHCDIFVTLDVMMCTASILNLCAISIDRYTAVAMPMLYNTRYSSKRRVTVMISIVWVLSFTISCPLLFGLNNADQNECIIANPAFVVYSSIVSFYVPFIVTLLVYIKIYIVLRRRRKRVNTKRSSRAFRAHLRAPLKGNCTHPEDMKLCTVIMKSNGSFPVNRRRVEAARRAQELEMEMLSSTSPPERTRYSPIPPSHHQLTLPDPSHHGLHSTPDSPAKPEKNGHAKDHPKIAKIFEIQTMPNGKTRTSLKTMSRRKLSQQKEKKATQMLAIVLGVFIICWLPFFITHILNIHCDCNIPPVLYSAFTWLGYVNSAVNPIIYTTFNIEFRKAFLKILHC
# Procedure, shortened: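 cAMP accumulation in DRD2-HEK293 cells measured by HTRF after 1 h detection; compounds added 10 min before NKH477 (200nM […]) forskolin-analogue stimulation, 30 min at room temperature, with Ro20-1724 present at 0.1 mM final.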
# [15] = target: D(2) dopamine receptor (Homo sapiens) (UniProt P14416); test: Dopamine D2 receptor (DRD2) small molecule antagonists, cell-based qHTS assay (AID 1963595; active = well fitted inhibition curve with a large enough effect in the signal ratio in the repeat runs, with a control signal flat; the % refers to the signal ratio)
# Procedure, shortened: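 HEK293 cells stably expressing DRD2 were preincubated with 0.1 mM Ro20-1724, then with compound for 10 min at room temperature. Cells were stimulated with 200 nM NKH477 plus 12 nM quinpirole for 30 min, and cAMP was read by HTRF.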
# [16] = target: 5-hydroxytryptamine receptor 2A (Homo sapiens) (UniProt P28223); test: 5-hydroxytryptamine receptor 2A (HTR2A) small molecule antagonists, cell-based qHTS assay (AID 1963586); note: nearly all actives have a fitted effect of over 45% in size
# Chain of 5-hydroxytryptamine receptor 2A (Homo sapiens) (P28223 whole entry, looked up): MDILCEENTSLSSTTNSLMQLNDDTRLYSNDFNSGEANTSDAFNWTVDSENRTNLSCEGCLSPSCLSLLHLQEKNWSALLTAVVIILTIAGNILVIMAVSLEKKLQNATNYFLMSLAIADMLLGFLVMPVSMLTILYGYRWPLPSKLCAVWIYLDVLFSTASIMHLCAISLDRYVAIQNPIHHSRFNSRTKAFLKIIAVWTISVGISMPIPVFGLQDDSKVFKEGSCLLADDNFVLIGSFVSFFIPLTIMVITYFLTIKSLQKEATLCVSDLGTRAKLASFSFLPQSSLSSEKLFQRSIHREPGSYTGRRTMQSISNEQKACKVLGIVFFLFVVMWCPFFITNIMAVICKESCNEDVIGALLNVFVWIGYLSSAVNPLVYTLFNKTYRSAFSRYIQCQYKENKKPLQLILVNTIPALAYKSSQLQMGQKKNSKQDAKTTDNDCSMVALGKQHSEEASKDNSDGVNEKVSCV
# Procedure, shortened: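 Antagonist-mode intracellular calcium assay: DOI (4 nM) added after 5 min compound pre-incubation at room temperature to dye-loaded HTR2A-CHO cells. Fluorescence followed for 3 min, sampled every second.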
# [17] = target: 5-hydroxytryptamine receptor 2A (Homo sapiens) (UniProt P28223); test: 5-hydroxytryptamine receptor 2A (HTR2A) small molecule agonists, cell-based qHTS assay (AID 1963587); note: nearly all actives have a fitted effect of over 30% in size
# Procedure, shortened: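 Kinetic calcium-flux fluorescence (2 min, 1 sec intervals) after compound addition in agonist mode. HTR2A-CHO cells were cultured 18 h, then dye-loaded 1 h at 37 C.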
# [18] = target: Muscarinic acetylcholine receptor M1 (Homo sapiens) (UniProt P11229); test: Cholinergic receptor muscarinic 1 (CHRM1) small molecule antagonists, cell-based qHTS assay (AID 1963588); note: nearly all actives have a fitted effect of over 40% in size
# Chain of Muscarinic acetylcholine receptor M1 (Homo sapiens) (P11229 whole entry, looked up): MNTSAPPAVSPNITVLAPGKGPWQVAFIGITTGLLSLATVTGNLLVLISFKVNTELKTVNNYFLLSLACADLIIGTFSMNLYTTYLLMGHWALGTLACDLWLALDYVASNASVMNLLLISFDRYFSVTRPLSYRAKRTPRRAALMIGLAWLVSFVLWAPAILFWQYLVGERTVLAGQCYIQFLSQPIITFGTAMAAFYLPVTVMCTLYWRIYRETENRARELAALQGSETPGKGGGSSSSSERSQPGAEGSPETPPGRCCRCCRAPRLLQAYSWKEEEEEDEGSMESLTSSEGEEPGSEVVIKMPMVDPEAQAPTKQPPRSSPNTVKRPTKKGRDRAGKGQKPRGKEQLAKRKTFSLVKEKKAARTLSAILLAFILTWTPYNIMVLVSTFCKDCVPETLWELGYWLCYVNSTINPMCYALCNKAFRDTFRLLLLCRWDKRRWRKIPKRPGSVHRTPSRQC
# Procedure, shortened: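 CHRM1-CHO calcium-flux assay, antagonist mode. Cells were seeded 18 h, dye-loaded 1 h at 37 C and given compound for 5 min at RT, then acetylcholine was added at 50nM. FDSS fluorescence was read 3 min; 15 concentrations, three runs.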
# [19] = target: Muscarinic acetylcholine receptor M1 (Homo sapiens) (UniProt P11229); test: Cholinergic receptor muscarinic 1 (CHRM1) small molecule agonists, cell-based qHTS assay (AID 1963589); note: nearly all actives have a fitted effect of over 35% in size
# Procedure, shortened: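 Measures agonist-induced intracellular calcium rise. Stable human CHRM1 CHO line, 1 h dye load at 37 C, compounds from DMSO, kinetic fluorescence read.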
# [20] = cAMP Responsive Elements (CRE) small molecule agonists, cell-based qHTS assay (AID 1963590)
# Procedure, shortened: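 A CRE-responsive beta-lactamase reporter in HEK 293T cells was used. Treatment ran 3 h at 37 C; detection used LiveBLAzer B/G FRET substrate for 2 h at room temperature.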
compound,measurement,setting,value
CCOC(=O)c1ncn2c1CN(C)C(=O)c1cc(F)ccc1-2,Potency,[1],inactive
same,Potency,[2],inactive
same,outcome,[3],inactive
same,outcome,[4],inactive
same,Potency,[5],inactive
same,Potency,[6],inactive
same,Potency,[7],inactive
same,Potency,[8],inactive
same,Potency,[9],inactive
same,Potency,[10],inactive
same,Potency,[11],inactive
same,Potency,[12],inactive
same,Potency,[13],inactive
same,Potency,[14],inactive
same,Potency,[15],inactive
CSSc1ccoc1C,Potency,[1],inactive
same,Potency,[2],inactive
same,outcome,[3],inactive
same,outcome,[4],inactive
same,Potency,[5],inactive
same,Potency,[6],inactive
same,Potency,[7],inactive
same,Potency,[8],inactive
same,Potency,[9],inactive
same,Potency,[10],inactive
same,Potency,[16],inactive
same,Potency,[17],inactive
same,Potency,[18],inactive
same,Potency,[19],inactive
same,Potency,[20],inactive
same,Potency,[11],inactive
same,Potency,[12],inactive
same,Potency,[14],inactive
same,Potency,[15],inactive
Cc1c(C(C)C)c(=O)n(-c2ccccc2)n1C,Potency,[1],inactive
same,Potency,[2],inactive
same,outcome,[3],inactive
same,outcome,[4],inactive
same,Potency,[5],inactive
same,Potency,[6],inactive
same,Potency,[7],inactive
same,Potency,[8],inactive
same,Potency,[9],inactive
same,Potency,[10],inactive
same,Potency,[16],inactive
same,Potency,[17],inactive
same,Potency,[18],inactive
same,Potency,[19],inactive
same,Potency,[20],inactive
same,Potency,[11],inactive
same,Potency,[12],inactive
same,Potency,[14],inactive
same,Potency,[15],inactive
Oc1cc(O)c(Cl)cc1Cl,Potency,[1],55.8 µM (active)
same,Potency,[2],inactive
same,outcome,[3],inactive
same,outcome,[4],inactive
same,Potency,[5],inactive
same,Potency,[6],inactive
same,Potency,[7],inactive
same,Potency,[8],inactive
same,Potency,[9],inactive
same,Potency,[10],inactive
same,Potency,[16],inactive
same,Potency,[17],inactive
same,Potency,[18],inactive
same,Potency,[20],inactive
same,Potency,[11],inactive
same,Potency,[14],inactive
same,Potency,[15],inactive
O=C(O)CNCC(=O)O,"activity, positive = activation",[1],-2.08% [at 8.39 µM]
same,activity change,[2],"0.0589% [at 5.22 µM, stronger effect = higher value]"
same,activation,[3],0.594% [at 6.97 µM]
same,activation,[4],0.144% [at 5.23 µM]
same,activation,[5],0.261% [at 5.99 µM]
same,activation,[6],0.304% [at 5.99 µM]
same,"activity change, negative = cytotoxicity",[7],-6.14% [at 5.99 µM]
same,"activity change, negative = cytotoxicity",[8],8.22% [at 5.99 µM]
same,"activity change, negative = cytotoxicity",[9],-13% [at 5.99 µM]
same,activation,[10],0.447% [at 5.99 µM]
same,activation,[17],-1.98% [at 7.02 µM]
same,"activity, negative = inhibition",[18],-11.9% [at 5.58 µM]
same,activation,[19],0.803% [at 6.97 µM]
same,activation,[20],-0.186% [at 8.39 µM]
same,"activity change, negative = inhibition",[11],0.325% [at 8.39 µM]
same,"activity change, negative = inhibition",[12],-7.9% [at 8.39 µM]
same,activation,[14],-0.477% [at 8.39 µM]
same,"activity change, negative = inhibition",[15],-7.14% [at 8.38 µM]
Cn1c(=O)[nH]c2ncn(C)c2c1=O,Potency,[1],inactive
same,Potency,[2],inactive
same,outcome,[3],inactive
same,outcome,[4],inactive
same,Potency,[5],inactive
same,Potency,[6],inactive
same,Potency,[7],inactive
same,Potency,[8],inactive
same,Potency,[9],inactive
same,Potency,[10],inactive
same,Potency,[16],inactive
same,Potency,[17],inactive
same,Potency,[18],inactive
same,Potency,[19],inactive
same,Potency,[20],inactive
same,Potency,[12],inactive
same,Potency,[14],inactive
same,Potency,[15],inactive
